# Compound activity as filed in PubChem.
# PI4K2A inh: blocks human PI4K2A kinase activity | purified PI4K2A, ADP-Glo luminescence, 1 h; active compounds read low | activity change, negative = inhibition, % at 76.9 µM | AID 1346378 | Q9BTU6 | hit rate 0.13% among 420,000; in the data active = activity change below about -50%; inconclusive = mostly about -30% to -49%;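 note: -100% = wells without enzyme as full effect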
#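 ADP-Glo luminescence measured ADP generated by PI4K2A enzyme (4 ug/mL before mixing) with 1.2 mM PI substrate (pre-mix) and 300 microM ATP (pre-mix). Tris pH7.5 buffer with MgCl2, Triton X-100; 1 h reaction at ambient temperature.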
# Pin1 inh: human Pin1 inhibition; Q13526; Pin1 FP peptide displacement, HiFluor488, 10 min; Potency, µM (top dose mostly 115 µM), for inactives: at the highest dose activity, negative = inhibition, actives largely listed as inhibitors; hit rate 0.009% among 390,000; active = well fitted inhibition curve with a large enough effect in the polarisation, with a control signal flat, not every such curve was filed as active; inconclusive = small, poorly fitted or top-dose-only effect, or effect the other way, or a change in a side signal; inactive = no such curve, though single readings can be large or run the other way; the % refers to the polarisation; note: potency is the fitted concentration of half-maximal effect
# Target sequence (Q13526 whole entry, looked up): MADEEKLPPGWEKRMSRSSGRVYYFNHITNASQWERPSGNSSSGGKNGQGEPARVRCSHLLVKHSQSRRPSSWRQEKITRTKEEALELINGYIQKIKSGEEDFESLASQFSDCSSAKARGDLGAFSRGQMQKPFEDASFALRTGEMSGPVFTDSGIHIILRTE
# PI5P4Ka inh: inhibitors of human PI5P4K alpha; PI5P4Kalpha enzyme, ADP-Glo luminescence, 60 min; active compounds read low; max response, %; hit rate 1.2% among 330,000; AID 652105; active = max response of -50% or lower; inconclusive = between -30% and -50%; inactive = -30% or higher; note: value at the top dose of about 77 µM
#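 ADP-Glo luminescence end-point read after a 60 min room-temperature kinase reaction of PI5P4Kalpha plus substrate, initiated with ATP at 5 microM final. Buffer: 0.038 M HEPES pH 7.4, EGTA, 0.1% CHAPS, 5% DMSO.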
# Tb PGK inh: blocks T. brucei phosphoglycerate kinase | P07378 | PGK/GAPDH coupled, Kinase-Glo luminescence, 60 min | Potency, µM (titrated, usually from 57.5 µM), inactives show at the highest dose activity change, negative = inhibition, hits mostly inhibitors | hit rate 0.043% among 380,000; note: potency is the fitted concentration of half-maximal effect; nearly all actives have a fitted effect of over 60% in size
# Target sequence (P07378 whole entry, looked up): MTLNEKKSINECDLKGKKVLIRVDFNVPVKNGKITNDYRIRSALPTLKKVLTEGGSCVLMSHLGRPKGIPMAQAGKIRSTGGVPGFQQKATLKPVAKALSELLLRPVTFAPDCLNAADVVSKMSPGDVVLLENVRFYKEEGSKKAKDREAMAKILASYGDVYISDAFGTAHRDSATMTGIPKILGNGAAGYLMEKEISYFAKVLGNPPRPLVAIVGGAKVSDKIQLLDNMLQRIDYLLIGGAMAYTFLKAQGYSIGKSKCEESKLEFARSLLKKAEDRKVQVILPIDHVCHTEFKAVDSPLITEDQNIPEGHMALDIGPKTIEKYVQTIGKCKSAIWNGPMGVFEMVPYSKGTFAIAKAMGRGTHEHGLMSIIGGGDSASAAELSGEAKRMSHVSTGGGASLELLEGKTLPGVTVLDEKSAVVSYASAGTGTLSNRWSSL
#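 Recombinant glycosomal PGK reaction used 1,3-bisphosphoglycerate generated in-well by GAPDH (100nM final) in 100mM TEA pH 7.6, 5mM MgCl2, 0.01% Tween-20. After 60 minutes at room temperature, ATP was read by Kinase-Glo Plus luminescence end-point.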
# ADP-Glo counter: interferes with ADP-Glo detection without enzyme present; shares compounds with PI5P4Ka inh; ADP-Glo detection counter-screen, luciferase luminescence, no enzyme; Potency, µM (top dose mostly 76.9 µM), inactives show at the highest dose activity change, negative = inhibition, actives largely listed as inhibitors; 1,100 tested, under 10 active; AID 743285
# Active calls of the source: *; i = inactive; ? = inconclusive; · = no result shown. Shown is part of a subset that was picked to be rich in hits. Unless noted, calls come from the whole dose curve; as a rule, active = well fitted curve in the direction sought with a large enough effect; inconclusive = small, poorly fitted or top-dose-only effect, or another doubt; inactive = no such curve, though single readings can be large; an effect the other way counts as inactive or inconclusive. Unless noted, % is set by controls: 0 for no effect and ±100 for the full control effect.
SMILES,PI4K2A inh,Pin1 inh,PI5P4Ka inh,Tb PGK inh,ADP-Glo counter
O=C(c1ccccc1)c1ccc2nc(-c3ccco3)c(-c3ccco3)nc2c1,?,·,-100*,-11%,-3%
CC(C)(C)NC(=O)C(c1ccc(C#N)cc1)n1c(=O)c(-c2ccco2)nc2ccccc21 (centres undefined),-14,·,-57*,·,2%
CCOC(=O)/C(C#N)=C\c1ccc(OC)c(OC)c1,5,-1%,2,-12%,·
O=C(NCC1CCN(C(=O)c2cccc([N+](=O)[O-])c2)CC1)c1cccc([N+](=O)[O-])c1,-1,0%,6,9%,·
NC(=O)c1ccsc1NC(=O)COC(=O)c1ccccc1F,9,-2%,-54*,0%,-10%
Cc1ccsc1C1NC(=O)c2ccccc2N1 (centres undefined),1,-11%,-9,6%,·
COc1ccc(C(c2c(C)[nH]n(C(N)=S)c2=O)C(C#N)C#N)cc1 (centres undefined),25,-6%,-1,i,·
COCCCN(C(=O)c1cc(-c2ccco2)nc2ccccc12)c1c(N)n(Cc2ccccc2)c(=O)[nH]c1=O,-5,?,-68*,-5%,-11%
Cc1cc(C)c(NC(=O)OCCN2CCOCC2)c(C)c1,-10,-4%,-63*,-4%,0%
O=C(N/N=C/c1ccncc1)c1ccccn1,1,-8%,-2,-12%,·
C=CCNC(=O)N1CCN(Cc2nc3ccccc3c(=O)[nH]2)CC1,-1,·,·,·,·
CC(C)(C)n1nnnc1SCC(=O)Nc1nn(-c2ccccc2)nc1C(N)=O,0,1%,-58*,-5%,-2%
CC(=O)N[C@@H](CCC(N)=O)C(=O)O,-3,·,·,·,·
O=C(OCc1nnc(-c2ccccc2)o1)c1ccc2ccccc2n1,2,0%,-66*,-2%,-6%
COc1ccc(OC)c(NC(=O)CSc2ccc(-c3ccco3)nn2)c1,-19,?,-51*,9%,-10%
Cc1cc2c(cc1S(=O)(=O)N1CCCC1)n(C)c(=O)c(=O)n2C,-8,-6%,1,-9%,·
CC(=O)C1CCN(c2ncc(-c3ccc4c(c3)OCCCO4)s2)CC1,·,2%,·,·,·
COc1ccc(CC(=O)Nc2sc3c(c2C(N)=O)CCCC3)cc1,-2,-4%,-25,-1%,·
Cn1c2cc(Br)sc2c2cnn(Cc3ccccc3F)c(=O)c21,·,-1%,·,·,·
CCOc1ccc(NC(=O)N2CCC(n3nnc4ccccc43)CC2)cc1,0,-7%,-51*,-14%,2%
COc1ccccc1C(=O)Nc1ccc(C(=O)Nc2ccccc2C(=O)O)cc1,4,3%,-80*,-6%,1%
O=C(Nc1cccc2cccnc12)c1csc(COCCO)n1,2,·,-28,·,-7%
CCCCOC(=O)n1c(=O)oc2cc(S(=O)(=O)N3CCCCC3)ccc21,10,0%,·,-4%,·
O=c1c2ccccc2nc(N/N=C/c2ccc(O)cc2)n1O,-6,3%,2,i,·
CC(=O)Nc1ccc2nc(SCC(=O)NCCOc3ccccc3)sc2c1,-4,1%,-61*,i,2%
SMILES,PI4K2A inh,Pin1 inh,PI5P4Ka inh,Tb PGK inh,ADP-Glo counter
O=C(Nc1cccc(Cl)c1)N1CCCC1,-6,-2%,-53*,-10%,-2%
CC(=O)c1cccc(NC(=O)c2cc(-c3ccco3)nc3ccccc23)c1,-1,52%,-51*,-11%,4%
COCCNC(=O)C(c1ccc(Cl)cc1)N(Cc1ccco1)C(=O)CCC(=O)Nc1ccccn1 (centres undefined),-5,4%,-53*,9%,2%
CNC(=S)N(Cc1cccs1)Cc1cc2ccc(OC)cc2[nH]c1=O,-5,1%,-60*,-2%,0%
CCCOc1ccc(F)cc1-c1cc(C(=O)NCc2cccc(Cl)c2)[nH]n1,0,·,-9,·,·
COc1ccc(C(=O)N2CCCC2(C)C(=O)O)cc1C(F)(F)F (centres undefined),-5,·,-87*,·,1%
O=[N+]([O-])c1ccc2c(c1)/C(=N\O)c1ccccc1-2,0,-1%,-6,-3%,·
O=S(=O)(c1ccc(Cl)cc1)N1CCN(c2nc(-c3cccc(Br)c3)nc3ccccc23)CC1,·,14%,·,·,·
Oc1c(C=C2N=c3ccccc3=N2)sc(=S)n1-c1ccccc1,-1,-1%,-6,0%,·
O=C(O)c1ccc(/C=C2\SC(=S)N(NC(=O)c3ccccc3[N+](=O)[O-])C2=O)cc1,-7,-20%,?,-3%,·
Cc1ccc(NS(=O)(=O)c2cc3c(cc2Cl)CCC(=O)N3)cc1C,·,-1%,·,·,·
COc1ccc(C2Nc3ccccc3C(=O)N2Cc2ccccc2)cc1COc1cccc(C(F)(F)F)c1 (centres undefined),·,1%,·,·,·
Cc1cc(C(=O)OCC(=O)Nc2c(F)cccc2F)c(C)n1-c1ccccc1,-8,22%,-75*,-2%,-5%
CCCn1c(N)c(N(CCOC)C(=O)c2cc(-c3ccco3)nc3ccccc23)c(=O)[nH]c1=O,-12,-1%,-52*,-9%,-6%
CN(C)c1cc(NC(=O)CNC(C)(C)C)c(O)c2c1C[C@@H]1C[C@H]3[C@H](N(C)C)C(=O)C(C(N)=O)=C(O)[C@@]3(O)C(=O)C1=C2O,-8,·,·,·,·
CCS(=O)(=O)c1ccc2oc(Nc3ccc(C(C)C)cc3)nc2c1,1,-2%,-50*,i,-6%
N#Cc1ccccc1OCc1cn(CC(=O)c2ccc(O)cc2)nn1,?,-11%,-58*,i,-11%
O=C(O)c1ccc2c(=O)[nH]c(CCl)nc2c1,-7,-11%,-59*,0%,3%
O=C(O)c1ccc(NC(=O)c2ccc3c(c2)C(=O)N(c2ccccc2)C3=O)cc1,-6,3%,1,-2%,·
O=[S+]([O-])(c1ccc2c(c1)OCCO2)N1CCN([S+](=O)([O-])c2c(F)cc(Br)cc2F)CC1,·,3%,·,·,·
COc1ccc(N2CC(O)=C(c3nc(-c4ccccc4)cs3)C2=N)cc1,-2,-3%,-53*,-9%,-2%
Cc1ccc(C)c2[nH]c(=O)c(CCNC(=O)c3ccc(S(=O)(=O)N4CCOCC4)cc3)cc12,2,5%,-57*,-10%,-7%
CCn1c(=O)c2c(nc(C=Cc3ccc(OC)c(OC)c3)n2C)n(CC)c1=O,-2,·,·,·,·
COc1ccc(CCNC(=O)C2CC(c3ccccc3F)=NO2)cc1 (centres undefined),4,-8%,-11,-1%,·
COC(=O)c1cc(F)c(S(=O)(=O)N2CCN(S(=O)(=O)c3ccc4c(c3)OCCO4)CC2)cc1F,·,-4%,·,·,·
